From PubChem BioAssay (NCATS)
“And” between values parts separate entries of the source, which are not always exact repeats. Identical values can stand only once. Inconclusive results are not listed. The source made the active and inactive calls. The call rests on the fitted dose curve; in most records, active means well fitted inhibition curve with a large enough effect; inconclusive means small, poorly fitted or top-dose-only effect; inactive means flat fitted curve, though single readings scatter.

Each compound was assayed on KB-3-1 (assay: Cytotoxic Profiling of Annotated Libraries Using Quantitative High-Throughput Screening (AID 1296008; further: nearly all actives have a fitted effect of over 60% in size)). Conditions: Five cell lines viability, CellTiter-Glo ATP luminescence, 48-72 h; max response: active compounds read low.
How it was run: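 Compounds were pin-transferred onto cells and incubated 48 or 72 hr at 37 degree Celsius, 95% humidity. CellTiter-Glo was added, plates sat 10 min at room temperature, then ATP-coupled luminescence was imaged as the viability read-out.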
On the % scale 0 is the no-effect control and ±100 the full control effect; potency means the concentration at half of the fitted maximal effect.

Row | Compound | max response | outcome | Potency
1 | O=C(OC1C[C@H]2CC[C@@H](C1)[N+]21CCCC1)C(O)(c1ccccc1)c1ccccc1 (stereo partly specified) | 8.48% (inactive) and 5.72% (inactive) | – | –
2 | Oc1ccc(-c2nc(-c3ccc(F)cc3)c(-c3ccncc3)[nH]2)cc1 | – | inactive | –
3 | CC1(C)C(=O)N(CCN2CCC(C(=O)c3ccc(F)cc3)CC2)c2ccccc21 | 2.39% (inactive) | – | –
4 | C[C@]12CCC(=O)C=C1CC[C@@H]1[C@H]2[C@@H](O)C[C@@]2(C)[C@H]1CC[C@]2(O)C(=O)CO | 33.4% (inactive) | – | –
5 | O=C(c1ccccc1)c1ccc2n1CCC2C(=O)O (stereo unspecified) | 1.88% (inactive) and -12.7% (inactive) and 3.64% (inactive) | – | –
6 | CCOC(=O)C(C)Oc1cccc2c(=O)n(CC(=O)Nc3ccc4c(c3)OCCO4)ccc12 (stereo unspecified) | – | inactive | –
7 | O=C(CS(=O)Cc1ccco1)NCC=CCOc1cc(CN2CCCCC2)ccn1 (stereo unspecified) | 2.68% (inactive) | – | –
8 | COC(=O)C1=C(C)NC(C)=C(C(=O)OC(C)C)C1c1cccc2nonc12 (stereo unspecified) | 5.12% (inactive) and -6.21% (inactive) | – | –
9 | CC[C@]1(O)C[C@H]2CN(CCc3c([nH]c4ccccc34)[C@@](C(=O)OC)(c3cc4c(cc3OC)N(C=O)[C@H]3[C@@](O)(C(=O)OC)[C@H](OC(C)=O)[C@]5(CC)C=CCN6CC[C@]43[C@@H]65)C2)C1 | – | – | 1.7 nM (active) and 1.84 µM (active)
10 | CN(C)c1ccc2nc3ccc(=[N+](C)C)cc-3sc2c1 | – | – | 2.09 µM (active) and 6.51 µM (active)
11 | CC(C)(S)[C@@H](N)C(=O)O | 2.35% (inactive) and 8.6% (inactive) | – | –
